High-throughput results from PubChem.
PKA kinase inh – inhibitors of human PKA kinase activity, primary screen, biochemical, ATP-depletion luminescence, Kemptide substrate. inhibition, % at 6 µM. PKA Kemptide phosphorylation, Kinase-Glo ATP luminescence. 0.1% of 65,000 active;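 active means inhibition above the screen-wide mean inhibition plus 3 SD, cut at about 21% in these data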
ROCK2 blocker – inhibitors of human ROCK2 kinase, primary screen, biochemical, high-throughput, luminescence | purified ROCK2, Kinase-Glo ATP depletion luminescence | inhibition, % at 6 µM | 0.35% of 60,000 active | AID 604, 2007;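 active means inhibition above the screen-wide mean inhibition plus 3 SD, cut at about 18% in these data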
Target sequence (O75116 whole entry, looked up): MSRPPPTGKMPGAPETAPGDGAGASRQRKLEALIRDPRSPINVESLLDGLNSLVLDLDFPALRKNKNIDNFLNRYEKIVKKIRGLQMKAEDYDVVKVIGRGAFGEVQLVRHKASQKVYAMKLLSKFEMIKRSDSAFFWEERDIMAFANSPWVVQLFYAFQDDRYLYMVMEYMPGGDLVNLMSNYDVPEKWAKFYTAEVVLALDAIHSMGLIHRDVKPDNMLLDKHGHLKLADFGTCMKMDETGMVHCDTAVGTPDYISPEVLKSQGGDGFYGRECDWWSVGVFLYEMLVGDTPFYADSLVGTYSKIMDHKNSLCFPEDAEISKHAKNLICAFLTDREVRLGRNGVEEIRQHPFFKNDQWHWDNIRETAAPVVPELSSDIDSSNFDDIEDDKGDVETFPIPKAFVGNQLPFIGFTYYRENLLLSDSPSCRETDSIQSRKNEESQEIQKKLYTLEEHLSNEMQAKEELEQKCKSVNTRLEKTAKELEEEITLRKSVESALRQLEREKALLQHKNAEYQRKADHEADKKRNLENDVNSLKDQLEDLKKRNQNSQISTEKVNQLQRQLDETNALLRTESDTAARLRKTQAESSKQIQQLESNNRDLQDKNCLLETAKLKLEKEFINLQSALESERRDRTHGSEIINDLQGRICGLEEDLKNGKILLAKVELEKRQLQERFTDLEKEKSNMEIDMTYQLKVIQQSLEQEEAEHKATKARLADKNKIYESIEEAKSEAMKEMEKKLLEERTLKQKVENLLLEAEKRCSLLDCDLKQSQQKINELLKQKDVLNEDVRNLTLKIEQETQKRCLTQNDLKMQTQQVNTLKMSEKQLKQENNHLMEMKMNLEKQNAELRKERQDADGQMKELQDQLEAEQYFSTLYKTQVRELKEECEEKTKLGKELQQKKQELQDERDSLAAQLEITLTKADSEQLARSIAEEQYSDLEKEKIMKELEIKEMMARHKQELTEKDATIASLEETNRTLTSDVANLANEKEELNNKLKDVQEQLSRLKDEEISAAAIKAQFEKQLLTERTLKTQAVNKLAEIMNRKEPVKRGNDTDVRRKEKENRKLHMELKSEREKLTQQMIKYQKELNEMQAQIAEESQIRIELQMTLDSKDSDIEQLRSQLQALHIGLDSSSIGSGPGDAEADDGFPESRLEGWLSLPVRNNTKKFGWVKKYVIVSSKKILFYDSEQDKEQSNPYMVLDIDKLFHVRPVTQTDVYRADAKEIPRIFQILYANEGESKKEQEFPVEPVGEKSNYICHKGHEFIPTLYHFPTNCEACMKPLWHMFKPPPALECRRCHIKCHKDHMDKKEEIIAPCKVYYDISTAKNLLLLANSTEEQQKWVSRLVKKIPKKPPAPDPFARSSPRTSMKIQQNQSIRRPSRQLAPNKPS
hDAT+cocaine – changed hDAT dopamine uptake under cocaine IC80, either direction, primary screen, cocaine antagonist project, cell-based, LLC-PK1 hDAT, [14C]-dopamine uptake, MLSMR; Sodium-dependent dopamine transporter (Homo sapiens), Q01959; LLC-PK1 hDAT cells, [14C]-dopamine uptake with cocaine IC80; actives deviate in either direction; B-score at 10 µM; 1.3% of 110,000 active; AID 449768, 2010;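 active means Z score or B-score, a plate-position-corrected score, falls beyond the plate's 99.7% confidence bounds, in either direction; inactive means both scores lie inside the 99.7% bounds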
D1 mod – D1 CRE-luciferase signal change, two-sided – cell-based, HEK293 D1, dopamine EC30, D1 allosteric modulator project, primary screen; D(1A) dopamine receptor (Homo sapiens), P21728; dopamine EC30 potentiation; actives deviate in either direction; B-score at 10 µM; 5.9% of 58,000 active;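 active means luminescence count or its row- and column-corrected plate score outside the 99.7% band of the plate's sample wells, on either side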
D1 PAM confirm – D1 receptor positive allosteric modulators, retest, confirmation, cell-based, HEK293 D1, CRE-luciferase, duplicate; shares compounds with D1 mod; luminescence at 10 µM; AID 642, 2007; dopamine EC30 potentiation; stronger effect = higher value; 88% of 2,200 active;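 active means luminescence in either of two replicates above the same-plate mean plus 3 SD of the low-dose dopamine control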
D1 ag no DA – D1 receptor agonism without dopamine, confirmation, mechanism study for D1 allosteric modulator project, cell-based, HEK293 D1, CRE-luciferase, secondary assay 1. luminescence, no dopamine; stronger effect = higher value. 0.8% of 1,900 active. luminescence at 10 µM. shares compounds with D1 mod. AID 646, 2007; in the data active means luminescence above about 3900
Isoprot counter – counter-screen for D1 modulators: isoproterenol response in HEK293 cells; AID 647; shares compounds with D1 mod; HEK293 D1 CRE-luciferase, isoproterenol EC30 counter-screen; calls only at 10 µM; 63% of 2,200 active;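 active means luminescence in either replicate above plate mean of wells with a partly effective reference agonist dose plus 3 SD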;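 further: isoproterenol raises cAMP through native beta-adrenoceptor Gs so signal bypasses D1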
Each line names hits and unclear results; the compound was inactive in the other large screens (follow-up assays come after a bar, where shown). This is one part of a sample in which hits are shown more often than they occur.

Cc1nn(Cc2c(F)c(F)c(F)c(F)c2F)c(C)c1NC(=O)c1c(-c2ccccc2)nn(-c2ccccc2)c1C	none (no result: PKA kinase inh, ROCK2 blocker, D1 mod)
Cc1ccc(CNc2oc(-c3cccs3)nc2C#N)cc1	D1 mod 18 | D1 PAM confirm 22592 | D1 ag no DA inactive | Isoprot counter active
Cn1c(SCc2ccon2)nc2ccccc2c1=O	D1 mod 5.9 | D1 PAM confirm 6248 | D1 ag no DA inactive | Isoprot counter inactive
N#Cc1ccccc1Cn1c(-c2cscn2)nc2ccccc21	D1 mod 13 | D1 PAM confirm 15376 | D1 ag no DA inactive | Isoprot counter active
COC(=O)CSc1nc2c(c(=O)[nH]c(=O)n2C)n1CCC(C)C	D1 mod 5.2 | D1 PAM confirm 12872 | D1 ag no DA inactive | Isoprot counter active
Cn1c(Cc2ccccc2)nnc1SCC(=O)c1ccc(Br)s1	none
N#Cc1nc(-c2ccccc2F)oc1NCc1cccc2c1OCO2	D1 mod 21 | D1 PAM confirm 21008 | D1 ag no DA inactive | Isoprot counter active
CCn1c(SCC(=O)OCc2ccccc2)nc2c1c(=O)n(C)c(=O)n2C	D1 mod 3.9 | D1 PAM confirm inactive | D1 ag no DA inactive | Isoprot counter inactive
Cc1ncsc1CCSc1nc2ccccc2c(=O)n1C	D1 mod 5.3 | D1 PAM confirm 10832 | Isoprot counter active
NC(=O)c1oc2ccccc2c1NC(=O)c1ccc(F)cc1	D1 mod 4.5 | D1 PAM confirm 7528 | D1 ag no DA inactive | Isoprot counter inactive
Cc1cc(C)nc(SCc2nc(N)nc(-c3ccccc3O)n2)n1	D1 mod 13 | D1 PAM confirm 17172 | D1 ag no DA inactive | Isoprot counter active
Cc1ccc(N2CC(C(=O)NCC3CCCO3)CC2=O)cc1Cl (stereo not given)	none (no result: D1 mod)
Cc1ccc(-n2c(Cc3cccn3C)nnc2SCC(=O)Nc2nnc(C)s2)cc1	none
COc1cccc(C2C(C(=O)c3cccs3)=C(O)C(=O)N2CCCn2ccnc2)c1OC (stereo not given)	none (no result: hDAT+cocaine)
COC(=O)c1ccc(OCC(O)CN2C(=O)NC(C)(C)C2=O)cc1 (stereo not given)	D1 mod 5.8 | D1 PAM confirm 6500 | Isoprot counter inactive
CC1CCC(NC(=O)N(CCCl)N=O)CC1 (stereo not given)	none (no result: PKA kinase inh, ROCK2 blocker, D1 mod)
CC(C)CN1CN(S(=O)(=O)c2cccs2)c2nc3ccccc3nc21	D1 mod 11 | D1 PAM confirm 18664 | D1 ag no DA inactive | Isoprot counter active
CCOc1ncccc1C(=O)Oc1ccc2c(c1)OCO2	D1 mod 3.2 | D1 PAM confirm 8328 | D1 ag no DA inactive | Isoprot counter active
N#CCC(=O)N/N=C/c1ccc(Sc2nc3ccccc3s2)o1	none (no result: PKA kinase inh, ROCK2 blocker, D1 mod)
Cc1cc(C)n2nc3nc(N4CCCC4)nc(-c4ccccc4)c3c2n1	D1 mod 4.8 (no result: hDAT+cocaine) | D1 PAM confirm 7140 | D1 ag no DA inactive | Isoprot counter active
NC(=O)c1oc2ccccc2c1NC(=O)C1CCCCC1	none
CCOc1ccc(Br)cc1S(=O)(=O)Nc1nc(CN2CCOCC2)nc2sc(C)c(C)c12	none (no result: PKA kinase inh, ROCK2 blocker, D1 mod)
CCOC(=O)c1cn(-c2ccccc2)nc1-c1cccnc1	D1 mod 23 | D1 PAM confirm 27848 | D1 ag no DA inactive | Isoprot counter active
Cc1cc2ccccc2n1CCNC(=O)c1ccc(Br)o1	none (no result: PKA kinase inh, ROCK2 blocker, D1 mod)
Cc1ccc(S(=O)(=O)NCCC(=O)NCc2ccc3c(c2)OCO3)cc1C	none
CC1(C(=O)NCCCNc2ncc(C(F)(F)F)cc2Cl)C=CC2(CCCCC2)N1C(=O)c1ccccc1 (stereo not given)	none (no result: PKA kinase inh, ROCK2 blocker, D1 mod)
O=C(C1CCCN(S(=O)(=O)c2ccc(F)cc2)C1)N(Cc1cccs1)C1CC1 (stereo not given)	none (no result: ROCK2 blocker)
N#Cc1c2n(c3c(=O)n(Cc4ccc(Cl)cc4)cnc13)CCCCC2	D1 mod 11 | D1 PAM confirm 13432 | D1 ag no DA inactive | Isoprot counter active
